Test results reported in PubChem BioAssay (Tox21).
Where “and” joins values, the source holds several entries; their conditions need not be identical. Equal entries are not always repeated. Results filed as inconclusive are left out. A call without a number means that no potency is given here. Some compounds were tested as several samples or in several runs, with calls that do not always agree. Calls of active or inactive are those of the source. Unless noted, the call rests on the fitted dose curve.

Tests used:
[1] = qHTS assay to identify small molecule agonists of the peroxisome proliferator-activated receptor delta (PPARd) signaling pathway - cell viability counter screen (AID 743211; active means well fitted curve in the direction sought with a large enough effect in the repeat runs; an effect the other way counts as inactive or inconclusive; further: nearly all actives have a fitted effect of over 55% in size)
Outline: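 Counter screen for cytotoxicity run in parallel with the PPARd reporter screen. Beta-lactamase reporter HEK293H cells exposed to compounds 17 h; ATP-based CellTiter-Glo luminescence quantified viability.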

[2] = target: Peroxisome proliferator-activated receptor delta (Homo sapiens) (UniProt Q03181); test: qHTS assay to identify small molecule agonists of the peroxisome proliferator-activated receptor delta (PPARd) signaling pathway (AID 743212)
Outline: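 Quantitative high-throughput agonist screen in a HEK293H beta-lactamase reporter line under UAS control. Compounds in DMSO, at 37 C. Fluorescence read after 2 h with FRET substrate at room temperature.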

[3] = qHTS assay to identify small molecule antagonists of the peroxisome proliferator-activated receptor delta (PPARd) signaling pathway - cell viability counter screen (AID 743213; active means well fitted curve in the direction sought with a large enough effect in the repeat runs; an effect the other way counts as inactive or inconclusive; further: nearly all actives have a fitted effect of over 50% in size)
Outline: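 Luminescence from CellTiter-Glo, added after the bla read and incubated 30 min at room temperature, gives viability of HEK293H PPARd-bla cells exposed to compounds for 17 h at 37 C with 300 nM L165041.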

[4] = target: Peroxisome proliferator-activated receptor delta (Homo sapiens) (UniProt Q03181); test: qHTS assay to identify small molecule antagonists of the peroxisome proliferator-activated receptor delta (PPARd) signaling pathway (AID 743215; active means well fitted inhibition curve with a large enough effect in the signal ratio in the repeat runs, not every such curve was filed as active; the % refers to the signal ratio;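 further: cells stimulated with agonist L165041 at 300 nM final during compound exposure; series mostly up to about 62 µM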)
Outline: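 Inhibition of L165041-driven (300 nM final) PPARd signaling is scored in HEK293H UAS-bla cells. Exposure lasts 17 h at 37 C; beta-lactamase activity is then read by FRET substrate fluorescence after 2 h at room temperature.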

[5] = qHTS assay to identify small molecule agonists of the farnesoid-X-receptor (FXR) signaling pathway - cell viability counter screen (AID 743218; active means well fitted curve in the direction sought with a large enough effect in the repeat runs; an effect the other way counts as inactive or inconclusive; further: nearly all actives have a fitted effect of over 45% in size)
Outline: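 Cytotoxicity counter-screen run in parallel, same wells: FXR-UAS-bla HEK 293T cells dosed 16 h at 37 C, viability read by CellTiter-Glo luminescence after 30 min at room temperature.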

[6] = qHTS assay to identify small molecule antagonists of the farnesoid-X-receptor (FXR) signaling pathway - cell viability counter screen (AID 743221; active means well fitted cell-killing curve with a large enough effect in the repeat runs, not every such curve was filed as active; further: nearly all actives have a fitted effect of over 50% in size)
Outline: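 Multiplexed counter screen: viability of FXR-bla HEK 293T cells under agonist stimulation by chenodeoxycholic acid (50 uM, final) and test compound for 16 h at 37 C, measured by CellTiter-Glo luminescence in the reporter wells.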

[7] = target: Vitamin D3 receptor (Homo sapiens) (UniProt P11473); test: qHTS assay to identify small molecule agonists of the vitamin D receptor (VDR) signaling pathway (AID 743222)
Outline: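 Quantitative HTS agonist-mode screen: compounds in DMSO were pin-transferred onto VDR-bla cells and incubated 16 h at 37C, 5% CO2. Reporter activity was detected with LiveBLAzer B/G FRET substrate after 2 h at room temperature.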

[8] = target: Vitamin D3 receptor (Homo sapiens) (UniProt P11473); test: qHTS assay to identify small molecule antagonists of the vitamin D receptor (VDR) signaling pathway (AID 743223; active means well fitted inhibition curve with a large enough effect in the signal ratio in the repeat runs, not every such curve was filed as active; the % refers to the signal ratio)
Outline: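 Cells carrying a VDR-driven beta-lactamase reporter (VDR-bla) were co-treated with compound and 3 nM final 1alpha,25-dihydroxyvitamin D3 for 16 h at 37C; reporter activity was measured as FRET substrate fluorescence after 2 h at room temperature.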

[9] = qHTS assay to identify small molecule agonists of the vitamin D receptor (VDR) signaling pathway - cell viability counter screen (AID 743224; active means well fitted curve in the direction sought with a large enough effect in the repeat runs; an effect the other way counts as inactive or inconclusive; further: series mostly up to about 63 µM; nearly all actives have a fitted effect of over 50% in size)
Outline: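 Viability is measured in the same wells as the VDR-bla reporter assay: after 16 h compound treatment and 2 h substrate loading, CellTiter-Glo is added and luminescence read 30 min later.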

[10] = qHTS assay to identify small molecule antagonists of the vitamin D receptor (VDR) signaling pathway - cell viability counter screen (AID 743225; active means well fitted curve in the direction sought with a large enough effect in the repeat runs; an effect the other way counts as inactive or inconclusive; further: nearly all actives have a fitted effect of over 50% in size)
Outline: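 HEK293T VDR-bla; cpd + 1a,25-(OH)2D3 3 nM final, 16 h 37C/5% CO2; B/G FRET substrate 2 h RT; then CellTiter-Glo 30 min RT, luminescence.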

[11] = qHTS assay to identify small molecule agonists of the NFkB signaling pathway - cell viability counter screen (AID 1159515); further: series mostly up to about 61 µM; nearly all actives have a fitted effect of over 55% in size
Outline: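 Multiplexed viability readout: after the 5 hr compound exposure and 1.5 hr FRET substrate step, CellTiter-Glo reagent went into the same NFkB-bla ME-180 wells; ATP luminescence was measured after 30 min at room temperature.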

[12] = qHTS assay to identify small molecule agonists of the endoplasmic reticulum stress response signaling pathway (AID 1159516; active means well fitted activation curve with a large enough effect in the signal ratio in the repeat runs, not every such curve was filed as active; the % refers to the signal ratio)
Outline: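 Tox21 10K library screened in quantitative HTS format on ESRE-bla HeLa cells, a beta-lactamase reporter under ER stress response element control; 5 hr treatment, FRET read.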

[13] = qHTS assay to identify small molecule agonists of the endoplasmic reticulum stress response signaling pathway - cell viability counter screen (AID 1159517)
Outline: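 Counter-screen wells were identical to the reporter wells. Cells were plated at 1,500 per well and dosed for 5 hr, then read for luminescence 30 min after CellTiter-Glo addition.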

[14] = qHTS assay to identify small molecule antagonists of the retinoid-related orphan receptor gamma (ROR-gamma) signaling pathway - cell viability counter screen (AID 1159520; active means well fitted curve in the direction sought with a large enough effect in the repeat runs; an effect the other way counts as inactive or inconclusive; further: nearly all actives have a fitted effect of over 50% in size)
Outline: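 Tet-on ROR gamma CHO cells were given compounds for 2 hr, then doxycycline hyclate at 1 uM final, and incubated 16 hr at 37 C. Viability was measured as ATP content by CellTiter-Glo luminescence.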

[15] = target: Nuclear receptor ROR-gamma (Homo sapiens) (UniProt P51449); test: qHTS assay to identify small molecule antagonists of the retinoid-related orphan receptor gamma (ROR-gamma) signaling pathway (AID 1159521; active means well fitted curve in the direction sought with a large enough effect in the repeat runs; an effect the other way counts as inactive or inconclusive; further: nearly all actives have a fitted effect of over 50% in size; further: potency means the concentration at half of the fitted maximal effect)
Outline: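 Cells were plated, rested 4 h at 37 C, exposed to compounds for 2 h, then given 1 uM final doxycycline hyclate to induce RORγ expression. After 16 h, ONE-Glo luminescence from the ROR response element reporter was measured.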

[16] = qHTS assay to identify small molecule agonists of the AP-1 signaling pathway - cell viability counter screen (AID 1159525); further: nearly all actives have a fitted effect of over 55% in size; further: potency means the concentration at half of the fitted maximal effect
Outline: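 AP-1-bla ME-180 cells in Opti-MEM with 0.5% dialyzed FBS, compound exposure 5 h at 37 C in 15-point titration. Viability read in the same wells as ATP content by CellTiter-Glo luminescence, normalised to tetra-n-octylammonium bromide and DMSO controls.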

[17] = qHTS assay to identify small molecule agonists of the AP-1 signaling pathway (AID 1159526)
[18] = target: Retinoic acid receptor RXR-alpha (Homo sapiens) (UniProt P19793); test: qHTS assay to identify small molecule agonists of the RXR signaling pathway (AID 1159527); further: nearly all actives have a fitted effect of over 35% in size
Outline: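 Cells plated at 2,000/well, rested 5 hr at 37 C, pin-dosed with DMSO compound solutions, incubated 16 hr, then loaded with B/G FRET substrate for 2 hr at RT before dual-emission fluorescence reading.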

[19] = target: Bile acid receptor (Homo sapiens) (UniProt Q96RI1); test: qHTS assay to identify small molecule antagonists of the farnesoid-X-receptor (FXR) signaling pathway (AID 743217; active means well fitted inhibition curve with a large enough effect in the signal ratio in the repeat runs, not every such curve was filed as active; the % refers to the signal ratio)
Outline: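 Antagonist mode against 50 uM (final) chenodeoxycholic acid stimulation in FXR-bla HEK 293T cells, 16 h at 37 °C. Inhibition detected as reduced beta-lactamase activity via LiveBLAzer B/G FRET fluorescence after 2 h at room temperature.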

[20] = target: Bile acid receptor (Homo sapiens) (UniProt Q96RI1); test: qHTS assay to identify small molecule agonists of the farnesoid-X-receptor (FXR) signaling pathway (AID 743220; active means well fitted activation curve with a large enough effect in the signal ratio in the repeat runs, not every such curve was filed as active; the % refers to the signal ratio)
Outline: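 Beta-lactamase reporter under UAS control in GeneBLAzer FXR HEK 293T cells (5000/well) measured with LiveBLAzer FRET substrate after 2 h at room temperature. Compound exposure lasted 16 h at 37C.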

Retinoic acid receptor RXR-alpha (Homo sapiens), sequence (P19793 whole entry, looked up): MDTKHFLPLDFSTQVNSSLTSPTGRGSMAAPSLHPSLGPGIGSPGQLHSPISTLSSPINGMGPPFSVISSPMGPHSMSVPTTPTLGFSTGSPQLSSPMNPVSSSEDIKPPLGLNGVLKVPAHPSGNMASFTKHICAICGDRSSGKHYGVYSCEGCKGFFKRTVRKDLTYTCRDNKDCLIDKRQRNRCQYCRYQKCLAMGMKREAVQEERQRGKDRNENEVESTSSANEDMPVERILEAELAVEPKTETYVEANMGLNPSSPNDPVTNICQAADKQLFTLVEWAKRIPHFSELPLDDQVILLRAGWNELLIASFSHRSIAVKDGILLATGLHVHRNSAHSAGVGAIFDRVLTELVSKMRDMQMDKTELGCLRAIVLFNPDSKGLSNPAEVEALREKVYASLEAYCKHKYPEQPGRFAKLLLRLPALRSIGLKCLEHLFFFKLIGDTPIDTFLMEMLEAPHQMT
Vitamin D3 receptor (Homo sapiens), sequence (P11473 whole entry, looked up): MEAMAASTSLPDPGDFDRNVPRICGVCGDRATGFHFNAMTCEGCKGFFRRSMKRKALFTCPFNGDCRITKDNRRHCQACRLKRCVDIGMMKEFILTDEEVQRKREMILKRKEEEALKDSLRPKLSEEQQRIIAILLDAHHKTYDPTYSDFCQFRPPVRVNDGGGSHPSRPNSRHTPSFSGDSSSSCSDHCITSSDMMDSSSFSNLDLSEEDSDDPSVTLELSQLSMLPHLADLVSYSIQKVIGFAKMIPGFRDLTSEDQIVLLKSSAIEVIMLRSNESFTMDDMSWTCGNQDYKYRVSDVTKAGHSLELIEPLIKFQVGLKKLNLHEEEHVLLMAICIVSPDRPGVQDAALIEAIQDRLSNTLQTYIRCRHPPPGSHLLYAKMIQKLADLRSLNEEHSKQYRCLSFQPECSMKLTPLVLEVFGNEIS
Bile acid receptor (Homo sapiens), sequence (Q96RI1 whole entry, looked up): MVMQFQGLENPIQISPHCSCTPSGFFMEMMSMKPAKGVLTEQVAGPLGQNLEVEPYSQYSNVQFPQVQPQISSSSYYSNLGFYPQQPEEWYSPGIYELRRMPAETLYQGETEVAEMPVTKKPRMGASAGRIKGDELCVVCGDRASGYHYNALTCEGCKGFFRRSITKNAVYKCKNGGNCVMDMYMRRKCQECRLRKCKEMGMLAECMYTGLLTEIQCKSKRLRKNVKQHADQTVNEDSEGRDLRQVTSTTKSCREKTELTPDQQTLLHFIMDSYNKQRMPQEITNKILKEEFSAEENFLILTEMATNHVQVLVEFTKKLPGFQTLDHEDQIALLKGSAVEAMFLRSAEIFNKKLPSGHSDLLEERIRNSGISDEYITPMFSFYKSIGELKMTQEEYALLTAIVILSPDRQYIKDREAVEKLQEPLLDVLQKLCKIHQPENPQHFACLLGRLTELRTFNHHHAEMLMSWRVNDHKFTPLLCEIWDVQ
Peroxisome proliferator-activated receptor delta (Homo sapiens), sequence (Q03181 whole entry, looked up): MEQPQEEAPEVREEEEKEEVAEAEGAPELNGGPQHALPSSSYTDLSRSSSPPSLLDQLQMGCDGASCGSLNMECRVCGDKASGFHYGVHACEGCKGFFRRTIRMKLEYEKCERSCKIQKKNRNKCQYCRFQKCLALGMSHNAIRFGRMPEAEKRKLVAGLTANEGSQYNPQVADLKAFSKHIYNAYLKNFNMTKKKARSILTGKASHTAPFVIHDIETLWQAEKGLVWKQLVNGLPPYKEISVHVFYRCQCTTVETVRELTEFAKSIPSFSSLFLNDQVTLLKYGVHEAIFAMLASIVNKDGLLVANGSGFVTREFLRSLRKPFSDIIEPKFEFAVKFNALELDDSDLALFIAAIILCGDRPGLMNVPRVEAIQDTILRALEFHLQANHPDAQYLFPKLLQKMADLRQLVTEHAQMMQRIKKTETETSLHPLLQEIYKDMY

Row | SMILES | Potency [1] | Potency [2] | Potency [3] | Potency [4] | Potency [5] | Potency [6] | outcome [7] | Potency [8] | Potency [9] | Potency [10] | Potency [11] | Potency [12] | Potency [13] | Potency [14] | Potency [15] | Potency [16] | outcome [17] | Potency [18] | Potency [19] | Potency [20]
1 | CC(C)CON=O | inactive | inactive | inactive | inactive | inactive | inactive | inactive | inactive | inactive | inactive | inactive | inactive | inactive | inactive | inactive | inactive | inactive | inactive | – | –
2 | Brc1ccc(Br)cc1 | inactive | inactive | – | inactive | – | inactive | inactive | inactive | inactive | inactive | inactive | inactive | inactive | inactive | inactive | inactive | inactive | inactive | inactive | inactive
3 | O=NN(c1ccccc1)c1ccccc1 | inactive | inactive | inactive | inactive | inactive | – | – | – | inactive | inactive | inactive | inactive | inactive | inactive | inactive | inactive | inactive | inactive | inactive | inactive
4 | CC1=C(C(=O)Nc2ccccc2)SCCO1 | inactive | inactive | – | inactive | inactive | inactive | inactive | inactive | inactive | inactive | inactive | inactive | inactive | inactive | inactive | inactive | inactive | inactive | inactive | inactive
5 | CC1CC(=O)O1 (stereo unspecified) | inactive | inactive | inactive | inactive | inactive | – | inactive | inactive | inactive | inactive | inactive | inactive | inactive | inactive | inactive | inactive | inactive | inactive | inactive | inactive
6 | CN(C)c1nc(=O)n(C2CCCCC2)c(=O)n1C | inactive | inactive | inactive | inactive | – | inactive | inactive | inactive | inactive | inactive | inactive | inactive | inactive | inactive | inactive | inactive | inactive | inactive | inactive | inactive
7 | CNC(=O)CSP(=S)(OC)OC | inactive | inactive | inactive | inactive | – | inactive | inactive | inactive | inactive | inactive | inactive | inactive | inactive | inactive | inactive | inactive | inactive | inactive | – | –
8 | CCNCC | inactive | inactive | inactive | inactive | inactive | – | inactive | – | inactive | inactive | inactive | inactive | inactive | inactive | inactive | inactive | inactive | inactive | – | –
9 | Nc1ncn[nH]1 | inactive | inactive | – | inactive | inactive | inactive | – | – | inactive | inactive | inactive | inactive | inactive | inactive | inactive | inactive | inactive | inactive | inactive | inactive
10 | COC(=O)Nc1nc2ccccc2[nH]1 | inactive | inactive | inactive | inactive | inactive | inactive | inactive | – | inactive | inactive | inactive | inactive | inactive | inactive | inactive | inactive | inactive | inactive | – | –
11 | O=C1Nc2ccc(Cl)cc2C(c2ccccc2)=NC1O (stereo unspecified) | inactive | inactive | – | inactive | inactive | inactive | inactive | inactive | inactive | inactive | inactive | inactive | inactive | inactive | inactive | inactive | inactive | inactive | inactive | inactive
12 | ClC(Cl)(Cl)Br | inactive | inactive | inactive | inactive | inactive | – | inactive | inactive | inactive | inactive | inactive | inactive | inactive | inactive | inactive | inactive | inactive | inactive | inactive | inactive
13 | ClC(Cl)(Cl)c1ccccc1 | inactive | inactive | inactive | inactive | inactive | inactive | inactive | inactive | inactive | inactive | inactive | inactive | inactive | inactive | inactive | inactive | inactive | inactive | inactive | inactive
14 | CCCCOCC1CO1 (stereo unspecified) | inactive | inactive | inactive | inactive | inactive | – | inactive | inactive | inactive | inactive | inactive | inactive | inactive | inactive | inactive | inactive | inactive | inactive | inactive | inactive
15 | Nc1ccc([N+](=O)[O-])cc1N | inactive | inactive | inactive | inactive | – | inactive | inactive | inactive | inactive | inactive | inactive | inactive | inactive | inactive | 9.68 µM (active) and 30.6 µM (active) | 34.7 µM (active) and inactive | inactive | inactive | – | –
